Experimental data reported in the supplement of paper PMC11732987, “Enantioselective OTUD7B fragment discovery through chemoproteomics screening and high-throughput optimisation” (Communications Chemistry, 2025).

What was measured:
Test in all cases: log2 ratio of Biotin-Ahx-Ub-VS probe labelling (compound/DMSO); higher = less target engagement, active = hit call of the paper (q ≤ 0.05, log2 ratio ≤ -1)
Details in all cases: treatment time: 3 h
[1] = compound: CCC1N(CCc2sccc12)C(=O)CCl
Outline: (§1)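 Compound at 50 or 200 µM, or DMSO, was applied for 3 h in triplicate to HEK293T lysate (495 µg per sample, Tris/CHAPS/IGEPAL buffer with protease inhibitors), after which Biotin-Ahx-Ub-VS was added at 0.5 µM final for 1 h. The labelled DUBs were pulled down with NeutrAvidin, digested with LysC and trypsin, and run by diaPASEF LC-MS/MS. Ratios are averaged base-two logs of compound over DMSO from median-normalised label-free quantities by unpaired t-test, counting only proteins with at least 2 unique peptides.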

[2] = compound: CN1c2ccccc2C(CS1(=O)=O)NC(=O)CCl
Outline: as §1

[3] = compound: Cl.ClCC(=O)N1CCc2ncncc2C1
Outline: as §1

[4] = compound: Cl.Cn1ncc2C(CCCc12)NC(=O)CCl
Outline: as §1

[5] = compound: ClCC(=O)NC1CCOc2ccccc12
Outline: as §1

[6] = compound: ClCC(=O)NC1CCCc2ccccc12
Outline: (§2)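 Each value is an average ratio of compound to vehicle, calculated by unpaired t-test. Lysate from HEK293T cells (495 µg per sample) was incubated in triplicate with compound over a concentration range or vehicle for 3 h and then with Biotin-Ahx-Ub-VS (0.5 µM final) for 1 h. Probe-labelled deubiquitinases were captured on NeutrAvidin, digested and run by diaPASEF LC-MS/MS, with Spectronaut label-free quantities normalised to the global median. Ratios are log2, and only proteins with at least two unique peptides were used.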

[7] = compound: ClCC(=O)N[C@@H]1CCCc2ccccc12
Outline: as §2

[8] = compound: ClCC(=O)N[C@H]1CCCc2ccccc12
Outline: as §2

[9] = compound: CCC1N(CCc2cc(OC)c(Cl)cc12)C(=O)CCl
Outline: as §1

[10] = compound: CCCC1N(CCc2cc(OC)c(OC)cc12)C(=O)CCl
Outline: as §1

[11] = compound: CN(Cc1cccc(Br)c1)C(=O)CCl
Outline: as §1

[12] = compound: CN(Cc1cccc(OCc2ccccc2C)c1)C(=O)CCl
Outline: as §1

[13] = compound: CN(Cc1ccccc1)C(=O)CCl
Outline: as §1

[14] = compound: COc1ccc(CN(C)C(=O)CCl)cc1
Outline: as §1

[15] = compound: COc1cccc(CN(CCCc2ccccc2)C(=O)CCl)c1
Outline: as §1

[16] = compound: ClCC(=O)N1CCc2cc(Cl)c(Cl)cc2C1
Outline: as §1

[17] = compound: ClCC(=O)N1CCc2nc(ncc2C1)-c1ccccc1
Outline: as §1

[18] = compound: ClCC(=O)N1CCc2nocc2C1
Outline: as §1

[19] = compound: ClCC(=O)N1CCc2scc(Br)c2C1
Outline: as §1

[20] = compound: ClCC(=O)NC(C1CCCC1)c1cccs1
Outline: as §1

Measured: log2 ratio of Biotin-Ahx-Ub-VS probe labelling

USP5 (UniProt P45974)
Chain of UniProt P45974 (P45974 whole entry): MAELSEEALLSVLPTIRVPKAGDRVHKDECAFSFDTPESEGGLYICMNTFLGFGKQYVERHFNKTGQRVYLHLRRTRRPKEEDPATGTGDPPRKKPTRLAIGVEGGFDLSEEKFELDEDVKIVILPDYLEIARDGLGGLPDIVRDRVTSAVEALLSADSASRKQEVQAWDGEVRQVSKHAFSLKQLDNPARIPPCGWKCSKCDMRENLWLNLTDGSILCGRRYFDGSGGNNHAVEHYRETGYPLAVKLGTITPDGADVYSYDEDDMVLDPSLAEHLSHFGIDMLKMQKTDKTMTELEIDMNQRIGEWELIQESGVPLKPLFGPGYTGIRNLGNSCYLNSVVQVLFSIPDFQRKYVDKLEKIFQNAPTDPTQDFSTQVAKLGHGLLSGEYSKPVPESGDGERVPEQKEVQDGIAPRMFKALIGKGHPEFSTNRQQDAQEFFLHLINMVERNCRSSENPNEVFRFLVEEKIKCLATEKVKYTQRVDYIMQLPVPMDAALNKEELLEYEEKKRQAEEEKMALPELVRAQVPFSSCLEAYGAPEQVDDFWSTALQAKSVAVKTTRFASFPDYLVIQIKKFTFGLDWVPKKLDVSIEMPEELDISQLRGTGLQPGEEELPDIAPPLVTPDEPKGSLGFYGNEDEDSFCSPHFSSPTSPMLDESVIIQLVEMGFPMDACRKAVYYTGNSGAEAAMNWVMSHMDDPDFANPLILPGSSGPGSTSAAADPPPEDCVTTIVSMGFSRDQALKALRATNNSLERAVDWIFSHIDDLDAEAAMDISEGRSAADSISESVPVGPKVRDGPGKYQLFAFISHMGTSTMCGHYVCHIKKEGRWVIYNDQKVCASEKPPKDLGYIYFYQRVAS
inactive: [1]; compound concentration: 50uM 0.107 | [1]; compound concentration: 200uM 0.165 | [2]; compound concentration: 50uM -0.0432 | [2]; compound concentration: 200uM -0.0749 | [3]; compound concentration: 50uM 0.179 | [3]; compound concentration: 200uM -0.233 | [4]; compound concentration: 50uM 0.122 | [4]; compound concentration: 200uM -0.00464 | [5]; compound concentration: 50uM 0.209 | [5]; compound concentration: 200uM 0.107 | [6]; compound concentration: 0.78uM -0.0702 | [6]; compound concentration: 1.56uM -0.0265 | [6]; compound concentration: 3.13uM -0.189 | [6]; compound concentration: 6.25uM -0.131 | [6]; compound concentration: 12.5uM -0.157 | [6]; compound concentration: 25uM -0.19 | [6]; compound concentration: 50uM -0.0861 | [6]; compound concentration: 100uM -0.067 | [6]; compound concentration: 200uM -0.0831 | [7]; compound concentration: 0.78uM -0.209 | [7]; compound concentration: 1.56uM -0.162 | [7]; compound concentration: 3.13uM -0.139 | [7]; compound concentration: 6.25uM -0.155 | [7]; compound concentration: 12.5uM -0.0604 | [7]; compound concentration: 25uM -0.131 | [7]; compound concentration: 50uM -0.159 | [7]; compound concentration: 100uM -0.0875 | [7]; compound concentration: 200uM -0.125 | [8]; compound concentration: 0.78uM -0.109 | [8]; compound concentration: 1.56uM -0.17 | [8]; compound concentration: 3.13uM -0.185 | [8]; compound concentration: 6.25uM -0.0549 | [8]; compound concentration: 12.5uM -0.103 | [8]; compound concentration: 25uM -0.119 | [8]; compound concentration: 50uM -0.0192 | [8]; compound concentration: 100uM -0.093 | [8]; compound concentration: 200uM -0.184 | [9]; compound concentration: 50uM 0.0912 | [9]; compound concentration: 200uM -0.014 | [10]; compound concentration: 50uM -0.158 | [10]; compound concentration: 200uM -0.268 | [11]; compound concentration: 50uM 0.304 | [11]; compound concentration: 200uM 0.538 | [12]; compound concentration: 50uM -0.113 | [12]; compound concentration: 200uM -0.0873 | [13]; compound concentration: 50uM -0.0827 | [13]; compound concentration: 200uM -0.00169 | [14]; compound concentration: 50uM -0.0203 | [14]; compound concentration: 200uM 0.204 | [15]; compound concentration: 50uM 0.212 | [15]; compound concentration: 200uM 0.11 | [16]; compound concentration: 50uM 0.412 | [16]; compound concentration: 200uM -0.121 | [17]; compound concentration: 50uM 0.389 | [17]; compound concentration: 200uM 0.254 | [18]; compound concentration: 50uM 0.00846 | [18]; compound concentration: 200uM 0.00188 | [19]; compound concentration: 50uM 0.214 | [19]; compound concentration: 200uM 0.0804 | [20]; compound concentration: 50uM 0.00222 | [20]; compound concentration: 200uM -0.112

UniProt O00487
Chain of UniProt O00487 (O00487 whole entry): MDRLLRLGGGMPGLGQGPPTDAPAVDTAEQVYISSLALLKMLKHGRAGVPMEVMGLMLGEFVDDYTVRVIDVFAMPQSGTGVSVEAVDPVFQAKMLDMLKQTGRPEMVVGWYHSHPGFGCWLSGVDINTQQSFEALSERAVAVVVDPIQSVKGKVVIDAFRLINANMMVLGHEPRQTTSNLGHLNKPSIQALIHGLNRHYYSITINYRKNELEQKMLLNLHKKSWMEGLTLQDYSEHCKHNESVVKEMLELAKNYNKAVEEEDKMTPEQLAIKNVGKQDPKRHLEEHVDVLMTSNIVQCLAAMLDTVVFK
inactive: [1]; compound concentration: 50uM -0.193 | [1]; compound concentration: 200uM -0.218 | [2]; compound concentration: 50uM -0.0425 | [2]; compound concentration: 200uM -0.0779 | [3]; compound concentration: 50uM 0.107 | [3]; compound concentration: 200uM -0.106 | [4]; compound concentration: 50uM -0.124 | [4]; compound concentration: 200uM -0.336 | [5]; compound concentration: 50uM 0.217 | [5]; compound concentration: 200uM -0.351 | [6]; compound concentration: 0.78uM -0.644 | [6]; compound concentration: 1.56uM -0.964 | [6]; compound concentration: 3.13uM -0.768 | [6]; compound concentration: 6.25uM -0.916 | [6]; compound concentration: 12.5uM -0.0532 | [6]; compound concentration: 25uM -1.08 | [6]; compound concentration: 50uM -1.09 | [6]; compound concentration: 100uM -0.828 | [6]; compound concentration: 200uM -0.122 | [7]; compound concentration: 0.78uM -0.274 | [7]; compound concentration: 1.56uM -0.457 | [7]; compound concentration: 3.13uM -0.399 | [7]; compound concentration: 6.25uM -0.508 | [7]; compound concentration: 12.5uM -0.515 | [7]; compound concentration: 25uM -0.563 | [7]; compound concentration: 50uM -0.92 | [7]; compound concentration: 100uM 0.108 | [7]; compound concentration: 200uM -0.319 | [8]; compound concentration: 0.78uM -0.768 | [8]; compound concentration: 1.56uM -0.631 | [8]; compound concentration: 3.13uM -0.859 | [8]; compound concentration: 6.25uM -0.646 | [8]; compound concentration: 12.5uM 0.00923 | [8]; compound concentration: 25uM -0.657 | [8]; compound concentration: 50uM -0.0791 | [8]; compound concentration: 100uM -0.905 | [8]; compound concentration: 200uM -0.369 | [9]; compound concentration: 50uM 0.0571 | [9]; compound concentration: 200uM 0.132 | [10]; compound concentration: 50uM 0.000271 | [10]; compound concentration: 200uM -0.108 | [11]; compound concentration: 50uM -0.27 | [11]; compound concentration: 200uM -0.709 | [12]; compound concentration: 50uM -0.154 | [12]; compound concentration: 200uM -0.202 | [13]; compound concentration: 50uM -0.0192 | [13]; compound concentration: 200uM 0.243 | [14]; compound concentration: 50uM -0.0826 | [14]; compound concentration: 200uM -0.0205 | [15]; compound concentration: 50uM 0.102 | [15]; compound concentration: 200uM 0.0842 | [16]; compound concentration: 50uM -0.325 | [16]; compound concentration: 200uM -0.335 | [17]; compound concentration: 50uM -0.128 | [17]; compound concentration: 200uM 0.13 | [18]; compound concentration: 50uM -0.239 | [18]; compound concentration: 200uM -0.187 | [19]; compound concentration: 50uM -0.175 | [19]; compound concentration: 200uM -0.724 | [20]; compound concentration: 50uM -0.101 | [20]; compound concentration: 200uM -0.0832
